Measured values from publication PMC4552634, “A New Set of Chemical Starting Points with Plasmodium falciparum Transmission-Blocking Potential for Antimalarial Drug Discovery” (PLoS ONE, 2015).
Read-outs that look alike come from different tables or passages of the source. Among all 13,000 compounds or so, about 3,200 (25%) showed an effect of 50% or more. This is one part of the list.

Tested on: P. falciparum stage V gametocytes
Design: BacTiter-Glo ATP luminescence viability of purified stage V gametocytes in 384-well plates, per cent inhibition versus DMSO
Details: 48 h, 5 µM, inhibitor

| Compound | % Inhibition | % Inhibition (% Inhibition) |
| --- | --- | --- |
| Cc1cccc(-c2cccc3c(NC(=O)N4CCc5cc6nccc(N7CCN8CCC[C@H]8C7)c6cc54)cccc23)n1 [TCMDC-140053] | -32.82% | – |
| Clc1cc(Cl)c2c(c1)C(NCCCNc1nc3ccccc3[nH]1)CCO2 (stereo not drawn) [TCMDC-139802] | -25.37% | – |
| Cc1cc(Nc2nc(NCc3cccnc3)nc3ccccc23)n[nH]1 [TCMDC-135161] | 33.23% | – |
| COc1cccc(NC(=O)Cn2c(C)c(C#N)c3ccccc32)c1 [TCMDC-125424] | 84.65% | – |
| Cc1ccc(F)c(CN2CCC(N3CC(c4ccccc4)(c4ccccc4)OC3=O)CC2)c1Cl [TCMDC-136067] | -42.69% | – |
| COc1ccccc1NC(=O)Nc1cccc(-c2cccc(-c3nc4ccc(C(F)(F)F)cc4[nH]3)c2)c1 [TCMDC-133205] | 10.02% | – |
| Cc1ccc(/C=C/C(=O)N2CCC(CCN3CCC(c4c[nH]c5ccccc45)CC3)CC2)cc1C [TCMDC-139762] | 46.51% | – |
| CNC(=O)C(NC(=O)c1ccccc1C(=O)OC)c1ccccc1 (stereo not drawn) [TCMDC-137226] | 6.158% | – |
| CC(=O)OC[C@H]1O[C@@H](C#Cc2ccccc2)[C@H](OC(C)=O)[C@@H](OC(C)=O)[C@@H]1OC(C)=O [TCMDC-131801] | 35.52% | – |
| O=C(Nc1ccc(Cl)cc1)N(CC1CC2CCC(C1)N2Cc1ccc(C(F)(F)F)cc1)c1ccc(N2CCOCC2)c(F)c1 (stereo not drawn) [TCMDC-135859] | 42.25% | – |
| O=C(Nc1ccc(CCN2CCC(c3nc(COCC(F)(F)F)c(-c4ccccc4)o3)CC2)cc1)c1ccc(F)cc1 [TCMDC-131904] | -33.25% | – |
| COc1ccc2ncc(F)c(CCN3CC[C@@H](CNCc4cc5c(cn4)OCS5)C3)c2n1 [TCMDC-135643] | 33.53% | – |
| O=C(Cn1c(CCc2cccc(F)c2F)cc(=O)c2ccccc21)N(Cc1ccc(-c2ccc(C(F)(F)F)cc2)cc1)C1CCN(CCN2CCOCC2)CC1 [TCMDC-136026] | 47.65% | – |
| Cc1ccc(-c2cc(C(=O)Nc3ccc(S(=O)(=O)N4CCCCC4)cc3)[nH]n2)c(O)c1 [TCMDC-124305] | -41.04% | – |
| Oc1ccc(CCNc2nc(NCCCOc3ccccc3-c3ccc(F)cc3)nc(N3CCNCC3)n2)cc1 [TCMDC-134135] | 12.8% | – |
| N#CCCN1CCN(Cc2ccc(-c3ccc(-c4nc5ccc(F)cc5[nH]4)s3)cc2)CC1 [TCMDC-133861] | -54.51% | – |
| CCCNC(=O)Nc1cc2cc(-c3cccc(CN4CCCCC4)c3)ccc2n2c(C)nnc12 [TCMDC-136740] | 104.3% | – |
| O=S(=O)(NCCN1CCCC1)c1cccc(-c2cccc(CNCc3ccccc3)c2)c1 [TCMDC-132226] | 104% | – |
| O=C(NC1CCN(c2ccnc3cc(Cl)ccc23)C1)c1ccc(F)cc1 (stereo not drawn) [TCMDC-133653] | -3.627% | – |
| N#Cc1cccc(CN2CCCN(Cc3ccc(C(=O)Nc4ccc(Cl)cc4)cc3)CC2)c1 [TCMDC-136403] | 58.71% | – |
| CCN(CC)CCCC(C)Nc1c2cc(OC)ccc2nc2cc(Cl)c([N+](=O)[O-])cc12 (stereo not drawn) [TCMDC-138329] | -1.262% | – |

| Compound | % Inhibition | % Inhibition (% Inhibition) |
| --- | --- | --- |
| Cc1cc(C2CCN(CCCCNC(=O)c3ccc(NC(=O)c4ccc(Cl)cc4)cc3)CC2)c(C)cc1OCc1ccncc1 [TCMDC-138308] | 71.5% | – |
| COc1ccc2nc(C)cc(NN=Cc3ccc(F)cc3)c2c1 [TCMDC-123973] | 111.2% | – |
| Cc1c(-c2cccc(C(C)(C)NC3CCN(Cc4ccccc4)CC3)c2)cnc(N)c1C [TCMDC-138300] | 70.88% | – |
| CN(C)CCN(Cc1ccccc1)c1ccc([N+](=O)[O-])cc1C(F)(F)F [TCMDC-135372] | 16.64% | – |
| COc1cc(N)c(Cl)cc1C(=O)NC1CCC(NCC2CCCCC2)CC1 (stereo not drawn) [TCMDC-136726] | 0.4196% | – |
| N#Cc1ccc(N2CCN(Cc3ccc(-c4ccc(-c5nc6ccccc6[nH]5)s4)cc3)CC2)nc1.O=C(O)C(F)(F)F [TCMDC-133119] | -24.51% | – |
| Cc1cc(N[C@@H](Cc2ccccc2)C(=O)NCc2cccc(F)c2)nc(NCCc2ccccc2)n1 [TCMDC-134773] | 75.65% | – |
| COc1ccc(-c2ccc(CNCc3ccc(F)cc3)cc2)cc1S(=O)(=O)NCCN1CCCC1 [TCMDC-132282] | 111.7% | – |
| O=C(Nc1ccc(S(=O)(=O)N2CCCCC2)cc1)c1cc(-c2cc(Cl)ccc2O)n[nH]1 [TCMDC-124905] | -12.68% | – |
| CC(=O)Nc1ccc(OCCCCN(Cc2ccccc2C(F)(F)F)c2ccc(C#N)c(C(F)(F)F)c2)cc1 [TCMDC-132800] | 12.39% | – |
| O=C(Cc1c[nH]cn1)Nc1ccc(-c2ccc(-c3nc4cc(C(F)(F)F)ccc4[nH]3)s2)cc1 [TCMDC-136944] | -5.397% | – |
| Cn1nccc1C(=O)NCCNCc1ccc(-c2ccc(-c3nc4cc(F)ccc4[nH]3)cc2)cc1.O=C(O)C(F)(F)F [TCMDC-133012] | -30.72% | – |
| OC1(c2ccc(Br)cc2)CCN(C2CCN(Cc3ccccc3)CC2)CC1 [TCMDC-124137] | 40.29% | – |
| O=C(NC1CCC(CN2CCC(c3c[nH]c4ccccc34)CC2)CC1)c1ccc(-c2ccccc2[N+](=O)[O-])o1 (stereo not drawn) [TCMDC-140295] | -19.57% | – |
| CN1CCN(c2ccnc3ccc(NC(=O)Nc4ccc(Cl)cc4)cc23)CC1 [TCMDC-139322] | 28.3% | – |
| Cc1cc2[nH]c(-c3ccc(C(=O)NCCCN4CCN(c5cccc(Cl)c5)CC4)cc3)nc2cc1Cl [TCMDC-140027] | -17.26% | – |
| Cc1[nH]c2ccc(C#N)cc2c(=O)c1Br [TCMDC-135219] | 27.39% | – |
| COc1cccc(C2=CC(C)(C)Oc3cc(OCCN(C)C)ccc32)c1 [TCMDC-131403] | 8.416% | – |
| CCC1CN2CCc3c([nH]c4ccccc34)[C@@H]2C[C@@H]1CC1NCCc2cc(OC)c(OC)cc21 (stereo partly drawn) [TCMDC-142009] | – | -17.31% |
| CN1CCN(CCCN(C(=O)Nc2cc(C(F)(F)F)cc(C(F)(F)F)c2)c2ccccc2Cc2ccccc2)CC1 [TCMDC-136454] | -18.83% | – |
| CCCCCCC(C)c1cc(OCCN(CC)CC)c2c(c1)OC(C)(C)C=C2c1ccncc1 (stereo not drawn) [TCMDC-131641] | 78.51% | – |
